# Only some compounds are listed: those with a hit (about 1.4% of all), similar ones and a draw of the others.
# AID504770 = growth inhibitors of E. coli YBA685 in a screen for V. cholerae RctB (chromosome II replication) inhibitors; E. coli YBA685 rctB-dependent plasmid, OD600 growth, 3 h; stronger effect = lower value; z-score (concentration not given with the values); actives 0.27% (n = 130,000); AID 504770; in the data active = z-score below about -2, passing the limit was not always enough
# MbtI inh = blocks the Mycobacterium tuberculosis siderophore enzyme MbtI; purified MbtI enzyme, fluorescence intensity read-out; inhibition, % (concentration not given with the values); actives 0.89% (n = 100,000); in the data active = inhibition mostly above about 56%, no sharp cut-off; inactive = mostly below about 77%
# PV pol inh = poliovirus RNA polymerase inhibition; P03300; poliovirus polymerase elongation, fluorescence polarization; stronger effect = lower value; % elongation, % (compound at 16.7 µg/mL); actives 0.66% (n = 150,000); AID 588519; in the data active = % elongation below about 90%
# Mtb MenB inh = blocks the Mycobacterium tuberculosis MenB enzyme; P9WNP5; MenB enzyme assay, absorbance read-out; inhibition, % (test concentration not listed); actives 0.43% (n = 100,000); AID 540299; in the data active = inhibition above about 21%, passing the limit was not always enough
# Target sequence (P9WNP5 whole entry, looked up): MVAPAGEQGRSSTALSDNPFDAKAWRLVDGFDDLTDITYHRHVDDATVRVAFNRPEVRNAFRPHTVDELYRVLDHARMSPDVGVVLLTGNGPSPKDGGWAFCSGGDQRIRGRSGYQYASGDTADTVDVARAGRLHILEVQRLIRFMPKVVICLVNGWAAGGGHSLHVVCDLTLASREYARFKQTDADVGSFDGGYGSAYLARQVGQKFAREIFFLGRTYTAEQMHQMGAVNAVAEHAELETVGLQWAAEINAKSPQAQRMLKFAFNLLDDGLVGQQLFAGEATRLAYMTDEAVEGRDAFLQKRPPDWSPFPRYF
# Hits are given with their value; - = inactive; . = not tested or not shown; + = active, no number; ! = not active in a repeat.
SMILES,AID504770,MbtI inh,PV pol inh,Mtb MenB inh
CCc1ccc(CN2CCC(N3CCCCC3)CC2)cc1,-,.,-,-
CCCN(Cc1nnc(-c2ccccc2Cl)o1)C(=S)NC1CCCCC1,-,-,-,-
Cc1ccc(C(=O)NCC2CCCO2)cc1 (centres undefined),-,-,-,-
S=c1[nH]nc(Nc2cccc(Br)c2)s1,-,98,-,-
Cc1ccc2c(C)c(-c3ccccc3)c(=O)oc2c1,-,.,-,-
O=C1NC(=O)N(C2CCCCC2)C(=O)/C1=C/c1ccc(Br)cc1,-,-,-,-
COc1ccc(N2CCN(C(=O)c3cccc4ccccc34)CC2)cc1,-,-,-,-
CCOc1ccc(OCCn2c(SCC(=O)O)nc3c(N)ncnc32)cc1,-,.,.,.
c1csc(-c2csc(N3CCCCC3)n2)c1,-,-,-,-
CCC(CC)NC(=O)c1ccc[nH]c1=S,-,93,-,-
N#Cc1ccc(CSc2nc3ccccc3c(=O)[nH]2)cc1,-,53,-,-
Nc1nc(=Nc2ccccc2)ss1,-4.2,.,-,-
O=[n+]1c2c(n([O-])c3ccccc31)CCC2,-3.35,-,-,-
C1=CSC(=C2SC=CS2)S1,-3.65,-,59.0,+
Cc1ccc2nc(N=C(N)N)nc(C)c2c1,-,-,-,-
S=c1[nH]nc(C2COc3ccccc3O2)o1 (centres undefined),-,73!,-,-
O=C1C=CC(=O)C(CCCCCCC2=CC(=O)C=CC2=O)=C1,-,96,-,-
N#Cc1c(N)n(-c2cccc(C(F)(F)F)c2)c2nc3ccccc3nc12,-,-,-,.
COC(=O)c1c(-c2cccs2)csc1NC(=O)c1cc(OC)cc(OC)c1,.,.,71,.
CCOC(=O)c1c(NC(=O)c2ccc(S(=O)(=O)N(C)C)cc2)sc2c1CCN(C)C2,.,.,-,.
COc1ccc(-c2noc(-c3ccc(NC4CCCC4)c([N+](=O)[O-])c3)n2)cc1OC,.,.,79.0,.
CCCCCOc1ccc(NC(=O)Cn2c(-c3cncs3)nc3ccccc32)cc1,.,.,89,.
S=C(Cc1ccc2c(c1)OCCO2)N1CCOCC1,-,92,83,-
O=C(O)CSC1=NCCCN1,-,-,-,-
Cc1ccc(C(=O)CC(C(=O)O)N2CCN(C)CC2)cc1 (centres undefined),-,.,-,31
SMILES,AID504770,MbtI inh,PV pol inh,Mtb MenB inh
O=C1C(Sc2ncn[nH]2)=C/C(=N/S(=O)(=O)c2ccc(F)cc2)c2ccccc21,-,-,88,-
CCN(CC)CC(=O)N1CCCC1=O,-,-,-,42.6
CC1OC(C)C(C)C(c2ccccc2O)O1 (centres undefined),-,.,-,-
NC(=O)C(c1ccccc1)c1ncc(C(F)(F)F)cc1Cl (centres undefined),-2.7,.,.,.
CCN(CC1COc2ccccc2O1)C(=O)c1ccc2c(c1)SC1=NS(=O)(=O)CCN12 (centres undefined),-,-,84.0,-
CCCNC(=O)Nc1ccc(Br)cc1F,-,-,-,-
CCOC(=O)c1c(NC(=O)c2cc(CC(C)C)on2)sc(C(C)=O)c1C,.,.,81,.
O=C(CSc1ccc2nc(-c3ccccc3)cn2n1)Nc1ccccc1,.,.,87,.
Cc1ccc(C)c(N2CCN(CCCNC(=O)c3oc4c(c3C)-c3[nH]ncc3CC4)CC2)c1,-,-,-,-
O=C1OC2C(C(=O)O)Sc3c(sc(=O)n3-c3ccccc3)C2c2cc(Br)ccc21 (centres undefined),-,-,-,39.3
CCN(CC)c1ccc(NC(=S)NC(C)C)cc1,-,-,-,-
O=C1C=CC(=O)N1c1ccc(F)c(Cl)c1,-,93,-,.
Cc1ccc(S(=O)(=O)NCCSc2cc(C(F)(F)F)nc3ccccc23)cc1,-,-,-,-
COCC(=O)Nc1ccc(S(=O)(=O)NC(C)(C)C)cc1,-,-,-,-
CN(C)C1(CNCc2nc3ccccc3c(=O)[nH]2)CCCCC1,-,-,-,-
Cc1cccc(NC(=S)N2CCCCC2C(N)=O)c1 (centres undefined),-,58,-,-
S=c1[nH]nc(Cc2cccc3ccccc23)n1/N=C/c1ccco1,-,65,-,-
Cc1ccc(N2C(=O)C(Cc3ccccc3)N=C2N2CCC(C)CC2)cc1 (centres undefined),-,-,-,-
O=c1cc(CN2CCCC2)nc(-c2cc(C(F)(F)F)cc(C(F)(F)F)c2)[nH]1,-,.,.,.
Cn1cc(NC(=O)NCCc2ccsc2)c2ccccc2c1=O,-,-,57.0,-
COc1ccc(S(=O)(=O)c2cn(Cc3ccccc3)c3ccc(OC)cc3c2=O)cc1,.,.,-,.
Cc1nc2ccc(NC(=O)c3cccc(S(C)(=O)=O)c3)cc2s1,-,-,-,-
COc1cc(OC)cc(C(=O)n2nc(C)c(-c3ccccc3)c2N)c1,-,-,.,.
S=C(c1cccc(OCc2ccccc2)c1)N1CCCCC1,-,72.6,-,-
COc1ccc2nc(SCC(=O)c3ccc(O)c(O)c3)[nH]c2c1,-,70.2,-,-
SMILES,AID504770,MbtI inh,PV pol inh,Mtb MenB inh
O=C(NCc1ccccc1)N1CCCCC1,-,-,-,-
COc1ccc(NC(=O)c2sc(=S)n3c2[nH]c(=O)c2ccccc23)cc1,-,94,-,-
Cc1nc(-c2ccc3[nH]c(=O)oc3c2)cs1,-,97.4,74.0,-
CS(=O)(=O)c1nc(-c2ccc(Br)cc2)n[nH]1,-,90,-,-
O=C(CSc1ccc(Cl)cc1)c1ccco1,-,61.1,-,.
CCOC(=O)/C(C#N)=C/c1cn(CCC#N)nc1-c1ccccc1,-,-,-,-
O=c1cc(NCCc2ccccc2)c2ccccc2o1,-,-,-,33.2
N/C(=N\O)c1cccc(CS(=O)(=O)c2ccc(Cl)cc2)c1,-,.,.,.
CC(=O)Nc1cccc(OCc2cc(=O)n3nc(CC(C)C)sc3n2)c1,-,-,-,-
O=C1CC(Sc2ccccc2)C(=O)N1c1ccccc1 (centres undefined),-,64,-,-
C=CCn1c(C)cc(C(=O)CSc2nnc3ccccn23)c1C,-,-,-,.
CC1=C(/C=C/C(C)=C/C=C/C(C)=C\C(=O)O)C(C)(C)CCC1,-,-,-,50!
Cc1ccc(S(=O)(=O)N2CCC(C(=O)N=Nc3c(O)[nH]c4ccccc34)CC2)cc1,-,-,-,-
CCO/C=C1/C(=O)N(c2ccc(Cl)cn2)C(=O)c2ccccc21,-,-,85,-
Cc1cc(/C=C(\C#N)C(N)=S)c(C)n1C1CC1,-,-,-,-
CCc1ccc(CN2CCN(CC)CC2)cc1,-,-,-,35
CCCN=c1ssc(=O)n1CCC,-,66.8,-,-
CC1=NOC(=O)/C1=C/c1ccc(O)cc1,-,92,-,-
CCc1ccc(N2C(=O)CC(Sc3ccccc3N)C2=O)cc1 (centres undefined),-,-,-,-
CCc1ccc(Nc2ncnc3sc4c(c23)CCCC4)cc1,.,.,-,.
CCOC(=O)c1c(NC(=O)c2ccccc2C(=O)O)sc2c1CCCC2,-,-,-,-
Nc1nc(O)c(C2=c3cc(Br)ccc3=NC2=O)s1,-,-,-,-
CNC(=O)Oc1c(Br)cc2sc(=O)oc2c1Br,-,100,-,-
CC(C)(C)C(=O)Nc1ccc2c(c1)OCO2,-,-,-,.
CC(C)(C)/C(O)=C/c1nc2cc(Cl)ccc2oc1=O,-,-,-,-

# Screens (PubChem BioAssay)
